Out of some 350,000 compounds screened, about 31,000 (8.9%) were called active. Another 15% or so got no clear call; they are omitted. Shown is part of a subset that was picked to be rich in actives. Where a call stands in place of a potency, no number is given. Unmarked numbers belong to inactive results. The call rests on the fitted dose curve; in most records, active means well fitted inhibition curve with a large enough effect; inconclusive means small, poorly fitted or top-dose-only effect; inactive means no such curve, though single readings can be large or run the other way.
molecular target: Histone-lysine N-methyltransferase EHMT2 (Homo sapiens) (UniProt Q96KQ7); assay: qHTS Assay for Inhibitors of Histone Lysine Methyltransferase G9a; conditions: G9a H3K9 monomethylation, AlphaScreen, 2 h; series mostly up to 59 µM; further: nearly all actives have a fitted effect of over 75% in size
In short: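 Signal arises when biotinylated H3K9 peptide, once monomethylated, bridges streptavidin donor and antibody-captured acceptor beads. Enzyme at 20 nM was preincubated 15 min with test compounds; peptide 500 nM and SAM 20 uM then reacted for 2 h.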
Potency means the concentration at half of the fitted maximal effect.

Chain of Histone-lysine N-methyltransferase EHMT2 (Homo sapiens) (Q96KQ7 913-1193 limits assumed): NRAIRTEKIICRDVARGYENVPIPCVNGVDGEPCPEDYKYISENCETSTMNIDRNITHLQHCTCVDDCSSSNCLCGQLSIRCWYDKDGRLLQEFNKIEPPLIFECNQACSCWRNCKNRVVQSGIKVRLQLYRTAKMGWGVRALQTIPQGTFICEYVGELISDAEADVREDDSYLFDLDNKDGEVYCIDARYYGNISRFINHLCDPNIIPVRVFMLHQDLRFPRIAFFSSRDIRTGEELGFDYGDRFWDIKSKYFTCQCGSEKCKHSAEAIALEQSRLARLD

| Compound | activity, negative = inhibition | Potency |
| --- | --- | --- |
| CCCc1nn2c(=O)cc(COC(=O)c3ccc(NC(=O)COc4ccc(F)cc4)cc3)nc2s1 | – | inactive |
| CCOc1ccccc1CNC(=O)c1ccc(-n2c(C)cc3c2CCC(C)C3)cc1 (stereo not given) | – | inactive |
| COc1ccc(Cc2nc3ccc(C(=O)NCc4ccc(OC)cc4OC)cc3o2)cc1 | – | inactive |
| CCOc1ccc(NC(=O)CN(C)C(=O)c2cccc(S(=O)(=O)N3CCCC3)c2)cc1OCC | – | inactive |
| O=C(Cc1ccccc1)NNC1CC(=O)N(c2ccc(Br)cc2)C1=O (stereo not given) | – | inactive |
| Cc1noc(C)c1COc1ccccc1C(=O)N(C)CC(=O)Nc1cccc(F)c1 | -4.12% [at 102 µM] | – |
| O=C(/C=C/c1ccccc1)N1CCN(Cc2cc(=O)n3nc(-c4ccccc4F)sc3n2)CC1 | – | inactive |
| O=c1c(-c2ccccc2Cl)c[nH]n1-c1ccccc1 | – | inactive |
| CCCOc1ccc(C2=CSC3=NCCN23)cc1Cl | – | inactive |
| COc1ccc2oc(C(=O)NCc3ccco3)c(C)c2c1 | – | inactive |
| CCCCN(C)S(=O)(=O)c1ccc(C(=O)Nc2sc3c(c2C(N)=O)CC(C)(C)NC3(C)C)cc1 | – | inactive |
| CCn1c2c(c(=O)n3ncc(C(=O)N4CCN(c5ccccc5)CC4)c13)CN(Cc1ccc(OC)cc1)CC2 | – | inactive |
| CCOCCCNCc1ccc(OCc2ccc(F)cc2)c(OC)c1 | – | 7.08 µM (active) |
| CCCN(CC(=O)Nc1ccccc1OC)C(=O)CCC(=O)c1ccc(F)cc1 | – | inactive |
| O=C(O)c1cccc(S(=O)(=O)Nc2ccc(O)cc2Sc2nc3ccccc3s2)c1 | – | 7.94 µM (active) |
| COc1ccc(CNC(=O)CN(c2ccc(OC)c(Cl)c2)S(=O)(=O)c2ccc(C)cc2)cc1 | – | inactive |
| CC(C)C(=O)Nc1oc(-c2ccccc2)cc1C#N | – | inactive |
| CCc1nn(CCCC(=O)NCc2ccccc2OC)c(=O)c2cc3occc3n12 | – | inactive |
| O=C(CCNS(=O)(=O)c1ccc(Br)cc1)NCC1CCCO1 (stereo not given) | – | inactive |
| Cc1ccc(S(=O)(=O)N2CCN(C)CC2)cc1C(=O)NC1CCCCC1 | – | inactive |

| Compound | activity, negative = inhibition | Potency |
| --- | --- | --- |
| CC1CCC(NC(=O)c2ccc(N3CCCC3=O)cc2)CC1 (stereo not given) | – | inactive |
| Cc1ccc(S(=O)(=O)N2[C@@H](c3ccccc3F)C(C(=O)O)=CC[C@H]2c2ccc(Cl)cc2)cc1 | -0.77% [at 2.33 µM] | – |
| COc1ccc(Br)cc1/C=N/Nc1ccc(Cl)c(C(=O)O)c1 | – | 14.1 µM (active) |
| CCOC(=O)N1CCN(CC(=O)Nc2ccc(F)cc2)CC1 | – | inactive |
| O=C(NCCCc1ccccc1)C(=O)c1c[nH]c2ccccc12 | 72.9% [at 102 µM] | – |
| CCc1nn(CC(=O)Nc2cccc(C)c2C)c(=O)c2cc3sccc3n12 | – | inactive |
| O=C(Nc1cccnc1Cl)c1cc(-c2ccccc2O)on1 | 11.2% [at 102 µM] | – |
| O=C(C1=C(O)C(=O)N(c2ncccn2)C1c1cccs1)c1ccco1 (stereo not given) | – | 10 µM (active) |
| CCOC(=O)c1ccc(NC(=O)Cc2cccs2)cc1 | – | inactive |
| COc1ccc(C)cc1N(CC(=O)N1CCC(C)CC1)S(=O)(=O)c1ccc(C)cc1 | – | inactive |
| O=C(COC(=O)c1ncc(Cl)c(Cl)c1Cl)NCc1ccccc1 | – | inactive |
| Cc1ccc(N(CC(=O)NCC(C)c2ccccc2)S(=O)(=O)N(C)C)cc1 (stereo not given) | – | inactive |
| Cc1ccc(-c2cn3cc(C)ccc3n2)cc1 | – | inactive |
| CCOc1ccc2nc(NCCNS(=O)(=O)c3ccccc3)c(C#N)cc2c1 | – | 50.1 µM (active) |
| Cc1cc(-c2ccc(C)c(S(=O)(=O)Nc3ccc(S(N)(=O)=O)cc3)c2)on1 | -5.1% [at 102 µM] | – |
| Cc1nc2nc(SCC(=O)c3ccccc3)[nH]c2cc1Br | – | inactive |
| COc1ccc(CCNC(=O)c2cc3cccc4c3n2CC(C)S4)c(OC)c1OC (stereo not given) | – | inactive |
| O=C1c2cccc3cccc(c23)N1CN1CCN(c2ccccn2)CC1 | – | inactive |
| O=C(CSc1ccccc1)Nc1cccc(S(=O)(=O)N2CCCCC2)c1 | 14.6% [at 12.7 µM] | – |
| Cc1cccc2c(=O)cc(CSc3ccccc3NC(=O)C(C)C)[nH]c12 | – | inactive |

| Compound | activity, negative = inhibition | Potency |
| --- | --- | --- |
| COc1ccc(S(=O)(=O)NC(C)C(=O)Nc2cccc([N+](=O)[O-])c2)cc1 (stereo not given) | – | 50.1 µM (active) |
| CS(=O)(=O)c1ccc2nc(NC(=O)c3ccc(N4CCCC4=O)cc3)sc2c1 | – | inactive |
| Cc1ccc(-n2ncc3c2CCCC3NC(=O)c2cnccn2)cc1C (stereo not given) | -6.28% [at 0.501 µM] | – |
| COc1cccc(C(=O)CC(=O)C(=O)Nc2ccc([N+](=O)[O-])cc2C)c1 | – | inactive |
| COc1ccc(Br)cc1/C=N/NC(=O)c1cccc(S(=O)(=O)N2CCOCC2)c1 | – | inactive |
| CC(=O)NCC(=O)NC1CCCc2c1cnn2-c1ccccc1F (stereo not given) | 11.3% [at 0.501 µM] | – |
| CC(C)NC(=O)NC(=O)COC(=O)c1ccc(NC(=O)CC#N)cc1 | – | inactive |
| COc1ccc(-c2ccc(CCC(=O)O)n2-c2ccc(O)cc2)cc1 | – | 31.6 µM (active) |
| CCc1noc(C)c1C(=O)N1CCCSC1=Nc1ccccc1OC | – | inactive |
| CCOc1cc(C(=S)N2CCOCC2)ccc1O | – | 4.47 µM (active) |
| O=c1cc(N2CCN(Cc3ccccc3)CC2)c(-c2ccccc2)n[nH]1 | – | inactive |
| CCN(c1ccccc1)S(=O)(=O)c1ccc(OCC(=O)N2CCCC2)cc1 | 12.7% [at 2.33 µM] | – |
| CCN(CC)CCCNC(=S)N(CCO)Cc1cc2cc3c(cc2[nH]c1=O)OCO3 | – | inactive |
| CCCn1c(=S)[nH]c2ccc(C(F)(F)F)cc21 | – | 11.2 µM (active) |
| Cc1ccc(S(=O)(=O)N2CCN(c3ccccc3)CC2)cc1C | 2.79% [at 102 µM] | – |
| COc1ccc(-n2c(=O)c3ccccc3n(Cc3ccccc3Cl)c2=O)cc1 | – | inactive |
| O=C(O)CCCn1c(=O)c2cccn2c2ccc(F)cc21 | – | inactive |
| O=C(NC(=O)c1ccccc1)NC(=O)c1ccccc1 | – | inactive |
| CCOc1ccc(C(C)=O)cc1COC(=O)CN1C(=O)NC2(CCCC2)C1=O | – | 56.2 µM (active) |
| O=C(COC(=O)c1ccccc1F)Nc1cc(S(=O)(=O)N2CCOCC2)ccc1N1CCCC1 | – | 35.5 µM (active) |
